# Measured values reported in PubChem BioAssay (NCATS).
# Inconclusive results are not listed. Where a call stands in place of a potency, no number is given. The source made the active and inactive calls. Unless noted, the call rests on the fitted dose curve; in most records, active means well fitted curve in the direction sought with a large enough effect; inconclusive means small, poorly fitted or top-dose-only effect, or another doubt; inactive means no such curve, though single readings can be large; an effect the other way counts as inactive or inconclusive.
# Experiments:
# [1] = S16 Schwann cell viability assay (CellTiter-Glo assay) (AID 624031);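 further: cellular ATP luminescence as a viability measure; nearly all actives have a fitted effect of over 70% in size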
# In short: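 Untransfected S16 rat Schwann cells; compound 24 h, 37 °C/5% CO2; CellTiter-Glo ATP luminescence. % activity vs no-cell wells and DMSO controls (0%); concentration-effect curves classed by r2, response magnitude, activity.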
# [2] = S16 Schwann cell PMP22 intronic element beta-lactamase assay (AID 624044; calls by dose curve; further: nearly all actives have a fitted effect of over 15% in size; further: potency means the concentration at half of the fitted maximal effect); details: S16 rat Schwann cells, PMP22 element beta-lactamase FRET, 24 h; ratio activity, negative = inhibition: at 38.3 µM (top of the series)
# In short: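 Beta-lactamase reporter under a PMP22 intronic regulatory element in stable S16 rat Schwann cells; 24 h compound exposure. 460 nm blue signal normalized between DMSO (0%) and potassium clavulanate, with 535 nm FRET tracking viability; curves classed by r2 and response.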
# CP201 = test: qHTS profiling for inhibitors of Plasmodium falciparum proliferation (AID 504749); further: nearly all actives have a fitted effect of over 60% in size; further: potency means the concentration at half of the fitted maximal effect; details: P. falciparum in erythrocytes, SYBR Green DNA, 72 h; series mostly up to 28.7 µM
# In short: (§1)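 Quantitative HTS: compounds pinned into medium, infected erythrocytes added (0.3% parasitemia, 2.5% hematocrit), 72 h culture at 37 C under 5% CO2. Saponin/Triton lysis with SYBR Green I, overnight RT, then fluorescence read.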
# CP203 = test: as above; details: P. falciparum in erythrocytes, SYBR Green DNA, 72 h; series mostly up to 28.7 µM
# In short: as §1
# CP247 = test: as above; details: P. falciparum in erythrocytes, SYBR Green DNA, 72 h; series mostly up to 28.7 µM
# In short: as §1
# CP266 = test: as above; details: P. falciparum in erythrocytes, SYBR Green DNA, 72 h; series mostly up to 28.7 µM
# In short: as §1
# CP268 = test: as above; details: P. falciparum in erythrocytes, SYBR Green DNA, 72 h; series mostly up to 28.7 µM
# In short: as §1
# CP291 = test: as above; details: P. falciparum in erythrocytes, SYBR Green DNA, 72 h; series mostly up to 28.7 µM
# In short: as §1
# CP305 = test: as above; details: P. falciparum in erythrocytes, SYBR Green DNA, 72 h; series mostly up to 28.7 µM
# In short: as §1
# CP325 = test: as above; details: P. falciparum in erythrocytes, SYBR Green DNA, 72 h; series mostly up to 28.7 µM
# In short: as §1
# CP335 = test: as above; details: P. falciparum in erythrocytes, SYBR Green DNA, 72 h; series mostly up to 28.7 µM
# In short: as §1
# DIV17 = test: as above; details: P. falciparum in erythrocytes, SYBR Green DNA, 72 h; series mostly up to 28.7 µM
# In short: as §1
# GB4 = test: as above; details: P. falciparum in erythrocytes, SYBR Green DNA, 72 h; series mostly up to 28.7 µM
# In short: as §1
# P93_24 = test: as above; details: P. falciparum in erythrocytes, SYBR Green DNA, 72 h; series mostly up to 28.7 µM
# In short: as §1
# PC26 = test: as above; details: P. falciparum in erythrocytes, SYBR Green DNA, 72 h; series mostly up to 28.7 µM
# In short: as §1
# CP215 = test: as above; details: P. falciparum in erythrocytes, SYBR Green DNA, 72 h; series mostly up to 28.7 µM
# In short: as §1
# CP297 = test: as above; details: P. falciparum in erythrocytes, SYBR Green DNA, 72 h; series mostly up to 28.7 µM
# In short: as §1
# ICS = test: as above; details: P. falciparum in erythrocytes, SYBR Green DNA, 72 h; series mostly up to 28.7 µM
# In short: as §1
# PAD = test: as above; details: P. falciparum in erythrocytes, SYBR Green DNA, 72 h; series mostly up to 28.7 µM
# In short: as §1
# 7G8 = test: as above; details: P. falciparum in erythrocytes, SYBR Green DNA, 72 h; series mostly up to 28.7 µM
# In short: as §1
Compound,Potency [1],Potency [2],Potency (CP201),Potency (CP203),Potency (CP247),Potency (CP266),Potency (CP268),Potency (CP291),Potency (CP305),Potency (CP325),Potency (CP335),Potency (DIV17),Potency (GB4),Potency (P93_24),Potency (PC26),Potency (CP215),Potency (CP297),Potency (ICS),Potency (PAD),Potency (7G8)
CC1(C)SC2[C@@H](N=CN3CCCCCC3)C(=O)N2[C@H]1C(=O)O (stereo not given in full),inactive,inactive,inactive,inactive,inactive,inactive,inactive,inactive,inactive,inactive,inactive,inactive,inactive,inactive,inactive,–,–,–,–,–
Nc1nc(Cl)nc2c1ncn2[C@@H]1O[C@H](CO)[C@H](O)C1F (stereo not given in full),inactive,8.91 µM (active),inactive,inactive,inactive,inactive,inactive,–,inactive,inactive,inactive,inactive,inactive,inactive,inactive,inactive,inactive,inactive,inactive,–
CCN(CC)C(=O)[C@@]1(c2ccccc2)C[C@@H]1CN,inactive,inactive,inactive,inactive,inactive,inactive,inactive,inactive,inactive,inactive,inactive,–,inactive,inactive,–,inactive,inactive,inactive,inactive,–
CCC1OC(=O)C[C@H](O)C(C)[C@@H](O[C@@H]2OC(C)C(O)C(N(C)C)C2O)C(CCN2CC(C)CC(C)C2)CC(C)C(=O)/C=C/C(C)=C\[C@@H]1COC1OC(C)C(O)C(OC)C1OC (stereo not given in full),inactive,–,–,–,–,–,–,–,–,–,9.53 µM (active),–,7.57 µM (active),–,–,–,–,10 µM (active),–,–
CC1(C)O[C@@H]2C[C@H]3[C@@H]4CCC5=CC(=O)C=C[C@]5(C)[C@H]4C(O)C[C@]3(C)[C@]2(C(=O)CO)O1 (stereo not given in full),inactive,inactive,inactive,inactive,inactive,–,inactive,inactive,inactive,inactive,inactive,–,–,–,inactive,inactive,inactive,–,–,–
CN(C)CC[C@@](O)(c1ccccc1)c1ccccc1Cl,–,–,–,–,–,–,13.5 µM (active),–,–,7.57 µM (active),7.57 µM (active),6.75 µM (active),7.57 µM (active),5.62 µM (active),7.57 µM (active),–,5.36 µM (active),4.47 µM (active),11.2 µM (active),3.55 µM (active)
C=C1C(n2cnc3c(=O)[nH]c(N)nc32)C[C@H](O)[C@H]1CO (stereo not given in full),inactive,inactive,inactive,–,inactive,inactive,–,–,–,–,–,–,–,–,–,inactive,inactive,–,inactive,12.6 µM (active)
NC(C(=O)O)C(O)c1ccc(O)c(O)c1 (stereo not given),–,inactive,–,–,–,–,–,–,–,–,–,–,–,–,–,–,16.9 µM (active),11.2 µM (active),–,–
CC1CCC(O)C/C1=C\C=C1/CCCC2(C)C1CCC2C(C)/C=C/C(C)C(C)C (stereo not given),–,–,inactive,inactive,–,inactive,inactive,inactive,inactive,inactive,–,–,–,–,–,inactive,–,11.2 µM (active),–,–
Cc1c(C)c2c(c(C)c1O)CCC(C)(CCCC(C)CCCC(C)CCCC(C)C)O2 (stereo not given),inactive,inactive,inactive,inactive,inactive,inactive,inactive,inactive,inactive,inactive,inactive,inactive,inactive,inactive,inactive,inactive,–,–,inactive,–
CC(=O)O[C@]1(C(C)=O)CCC2C3CCC4=CC(=O)CCC4(C)C3(F)C(O)CC21C (stereo not given in full),inactive,inactive,inactive,inactive,inactive,inactive,inactive,inactive,inactive,inactive,inactive,inactive,inactive,inactive,inactive,inactive,inactive,–,inactive,–
C[C@]12CC[C@@H]3c4ccc(O)cc4CC[C@H]3[C@@H]1CCC2OC(=O)CCC1CCCC1 (stereo not given in full),–,inactive,inactive,inactive,inactive,inactive,inactive,inactive,inactive,inactive,–,inactive,inactive,–,inactive,inactive,inactive,12.6 µM (active),–,10 µM (active)
COC(=O)C1C2CC3c4[nH]c5cc(OC)ccc5c4CCN3CC2CC(OC)C1OC (stereo not given),–,inactive,inactive,inactive,inactive,inactive,inactive,inactive,inactive,inactive,inactive,–,inactive,inactive,inactive,inactive,inactive,inactive,inactive,–
C=C(CC[C@@H](C)[C@H]1CCC2[C@]1(C)CC[C@]13C[C@@]14CCC(OC(=O)/C=C/c1ccc(O)c(OC)c1)C(C)(C)[C@@H]4CC[C@@]23C)C(C)C (stereo not given in full),inactive,–,inactive,inactive,inactive,inactive,inactive,inactive,inactive,inactive,inactive,inactive,inactive,inactive,inactive,inactive,inactive,inactive,inactive,–
O=C(O)C[CH2][Ge](=[O])[O][Ge](=[O])[CH2]CC(=O)O,inactive,inactive,inactive,inactive,inactive,inactive,inactive,inactive,inactive,inactive,inactive,inactive,inactive,inactive,inactive,inactive,inactive,inactive,inactive,inactive
